We go through nine compounds from PubChem BioAssay (NCATS).

Molecules are shown by their SMILES. Inconclusive results are not listed. Where a call stands in place of a potency, no number is given. Active and inactive are the calls of the source. Calls follow the shape of the dose curve; as a rule, active = well fitted inhibition curve with a large enough effect; inconclusive = small, poorly fitted or top-dose-only effect; inactive = flat fitted curve, though single readings scatter.

The test system of one test is MCC-13. Kind of test: qHTS assay to identify novel small-molecules to repurpose for Merkel cell carcinoma treatment (AID 1296009). Also: nearly all actives have a fitted effect of over 60% in size. Conditions: MCC and control cell lines, CellTiter-Glo viability, 72 h; series mostly up to 46 µM. The essentials:
(§1)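 Cells were treated for 72 hr at 37 degree celsius with compounds in 8- or 11-point dose response. Viability was read by CellTiter-Glo luminescence, normalized to no-cell (cytotoxicity) and DMSO controls.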
With `OC[C@@H](O)[C@@H](O[C@@H]1O[C@H](CO)[C@H](O)[C@H](O)[C@H]1O)[C@H](O)[C@@H](O)CO`, the Potency result was “inactive”.
As for `CCCCCCCCCCCCCCCCOP(=O)([O-])OCC[N+](C)(C)C`, the Potency result was “inactive”.
Still for that read-out and setting: in the case of `CCN(CC)C(=O)N1CCN(C)CC1` it was “inactive”; in that of `c1ccc(-c2ccc(C(c3ccccc3)n3ccnc3)cc2)cc1` (centres undefined), “inactive”.
Turning to `O=C1OC(c2ccc(O)cc2)(c2ccc(O)cc2)c2ccccc21`, the Potency entry was “inactive”.
With `C[C@H]1[C@H](NC(=O)/C(=N/OC(C)(C)C(=O)O)c2csc(N)n2)C(=O)N1S(=O)(=O)O` (stereo in doubt), the Potency result was “inactive”.
Turning to `NC(=O)c1cc[n+](CC2=C(C(=O)[O-])N3C(=O)[C@@H](NC(=O)Cc4cccs4)[C@H]3SC2)cc1`, the Potency result is “inactive”.
As to `CC(C)(Oc1ccc(Cl)cc1)C(=O)O`, the Potency entry is “inactive”.
With `CCOC(=O)n1ccn(C)c1=S`, the Potency result is “inactive”.

The test system of another test is MCC-26. Described as above. As to conditions: MCC and control cell lines, CellTiter-Glo viability, 72 h; series mostly up to 46 µM. Put shortly: as §1
For orientation: Cellular ATP, detected with luciferase, serves as a proxy for viable cell number.
With `OC[C@@H](O)[C@@H](O[C@@H]1O[C@H](CO)[C@H](O)[C@H](O)[C@H]1O)[C@H](O)[C@@H](O)CO`, the Potency entry is “inactive”.
Consider `CCN(CC)C(=O)N1CCN(C)CC1`, for which the Potency result was “inactive”.
As to `c1ccc(-c2ccc(C(c3ccccc3)n3ccnc3)cc2)cc1` (centres undefined), the Potency entry is “inactive”.
As to `O=C1OC(c2ccc(O)cc2)(c2ccc(O)cc2)c2ccccc21`, the Potency result was “inactive”.
`C[C@H]1[C@H](NC(=O)/C(=N/OC(C)(C)C(=O)O)c2csc(N)n2)C(=O)N1S(=O)(=O)O` (stereo in doubt): the Potency result was “inactive”.
As for `CC(C)(Oc1ccc(Cl)cc1)C(=O)O`, the Potency result is “inactive”.

The next test deals with MKL-1. The test is described as above. Conditions: MCC and control cell lines, CellTiter-Glo viability, 72 h; series mostly up to 46 µM. Put shortly: as §1
In the case of `OC[C@@H](O)[C@@H](O[C@@H]1O[C@H](CO)[C@H](O)[C@H](O)[C@H]1O)[C@H](O)[C@@H](O)CO`, the Potency result is “inactive”.
Consider `CCN(CC)C(=O)N1CCN(C)CC1`, for which the Potency result is “inactive”.
Regarding `O=C1OC(c2ccc(O)cc2)(c2ccc(O)cc2)c2ccccc21`, the Potency result is “inactive”.
For `C[C@H]1[C@H](NC(=O)/C(=N/OC(C)(C)C(=O)O)c2csc(N)n2)C(=O)N1S(=O)(=O)O` (stereo in doubt), the Potency entry is “inactive”.
As for `NC(=O)c1cc[n+](CC2=C(C(=O)[O-])N3C(=O)[C@@H](NC(=O)Cc4cccs4)[C@H]3SC2)cc1`, the Potency result is “inactive”.
In the case of `CC(C)(Oc1ccc(Cl)cc1)C(=O)O`, the Potency entry is “inactive”.
`CCOC(=O)n1ccn(C)c1=S`: the Potency entry was “inactive”.

The test system of a further test is MKL-2. Described as above. As to conditions: MCC and control cell lines, CellTiter-Glo viability, 72 h; series mostly up to 46 µM. Put shortly: as §1
`OC[C@@H](O)[C@@H](O[C@@H]1O[C@H](CO)[C@H](O)[C@H](O)[C@H]1O)[C@H](O)[C@@H](O)CO`: the Potency entry is “inactive”.
Same read-out and setting: next, `CCN(CC)C(=O)N1CCN(C)CC1`: “inactive”.
In the case of `O=C1OC(c2ccc(O)cc2)(c2ccc(O)cc2)c2ccccc21`, the Potency result is “inactive”.
Consider `C[C@H]1[C@H](NC(=O)/C(=N/OC(C)(C)C(=O)O)c2csc(N)n2)C(=O)N1S(=O)(=O)O` (stereo in doubt), for which the Potency result is “inactive”.
On to `NC(=O)c1cc[n+](CC2=C(C(=O)[O-])N3C(=O)[C@@H](NC(=O)Cc4cccs4)[C@H]3SC2)cc1`, for which the Potency entry is “inactive”.
As to `CC(C)(Oc1ccc(Cl)cc1)C(=O)O`, the Potency result was “inactive”.
Consider `CCOC(=O)n1ccn(C)c1=S`, for which the Potency result was “inactive”.
